Tau fluor cs = Counterscreen qHTS for Inhibitors of Tau Fibril Formation, Fluorescence Polarization; tau K18 P301L Alexa594 fluorescence, heparin fibrillization; AID 1463, 2008; 280,000 compounds, 0.93% hits; Potency, µM (top dose mostly 57.7 µM), without a hit: at the top dose activity change, negative = decrease; also: potency is read from the fitted curve at half-maximal effect; nearly all actives have a fitted effect of over 55% in size
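Human K18 P301L tau (15 uM unlabeled plus 0.24 uM Alexa 594-labeled, final) in 100 mM sodium acetate pH 7 was mixed with compound and 20 uM heparin and incubated 6 hr at 37 C.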
G9a block = qHTS Assay for Inhibitors of Histone Lysine Methyltransferase G9a; Potency, µM (highest dose often 102 µM), for the others: at the highest dose activity, negative = inhibition, hits mostly inhibitors; G9a H3K9 monomethylation, AlphaScreen, 2 h; 350,000 compounds, 8.8% hits; also: potency is read from the fitted curve at half-maximal effect; nearly all actives have a fitted effect of over 75% in size
Target sequence (Q96KQ7 913-1193 limits assumed): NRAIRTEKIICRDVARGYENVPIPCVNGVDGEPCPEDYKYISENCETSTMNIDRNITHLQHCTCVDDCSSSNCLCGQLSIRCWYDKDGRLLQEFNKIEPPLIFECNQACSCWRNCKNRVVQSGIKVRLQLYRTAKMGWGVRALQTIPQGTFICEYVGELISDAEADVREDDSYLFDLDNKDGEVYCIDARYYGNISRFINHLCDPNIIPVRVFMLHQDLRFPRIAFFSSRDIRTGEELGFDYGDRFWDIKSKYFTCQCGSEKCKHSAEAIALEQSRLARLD
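AlphaScreen read-out: biotin-H3K9 peptide (500 nM) methylation by 20 nM enzyme with 20 uM SAM, 2 h at room temperature after 15 min compound preincubation; anti-monomethyl H3K9 antibody plus donor/acceptor beads, 10 min dark.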
Sfp inh = qHTS Assay for Inhibitors of Bacillus subtilis Sfp phosphopantetheinyl transferase (PPTase) | 4'-phosphopantetheinyl transferase ffp (Bacillus subtilis), Q9F4F7 | Biochemical Sfp PPTase activity, qHTS | Potency, µM, for inactives: largest response in the series, negative = inhibition, most hits filed as inhibitors | 310,000 compounds, 3.5% hits | AID 1490, 2009;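 also: the enzyme is Sfp with the accession as filed and its product quenches rhodamine fluorescence; potency is read from the fitted curve at half-maximal effect; 0% = enzyme reaction without inhibitor and -100% = no enzyme wells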
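Compounds were incubated with enzyme (final 15 nM) for 15 min at room temperature before substrate addition started the reaction. Fluorescence at 525 nm excitation, 598 nm emission was recorded immediately and after 30 minutes.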
Tau fibril ThT = qHTS for Inhibitors of Tau Fibril Formation, Thioflavin T Binding; Microtubule-associated protein tau (Homo sapiens), P10636; recombinant tau K18 P301L (four-repeat tau fragment), heparin-induced fibrillization, ThT fluorescence; 270,000 compounds, 2.1% hits; AID 1460, 2008; Potency, µM (top dose mostly 57.4 µM), without a hit: at the top dose activity, negative = inhibition, hits mostly inhibitors; also: potency is read from the fitted curve at half-maximal effect; nearly all actives have a fitted effect of over 55% in size
Target sequence (P10636 561-689 P618L limits assumed): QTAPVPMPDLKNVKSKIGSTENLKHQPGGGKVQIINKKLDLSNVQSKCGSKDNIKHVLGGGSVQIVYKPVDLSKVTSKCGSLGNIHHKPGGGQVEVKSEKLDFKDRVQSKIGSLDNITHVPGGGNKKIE
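Tau K18 P301L fragment (15 uM unlabeled plus 0.24 uM Alexa 594-labeled) in 100 mM sodium acetate pH 7 with compound, fibrillization induced by 20 uM heparin for 6 hr at 37 C. Thioflavin T (30 uM) added, fluorescence read after 1 hr (ex 450, em 510 nm).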
Tau fibril FP = qHTS for Inhibitors of Tau Fibril Formation, Fluorescence Polarization; Potency, µM (doses to about 57.7 µM), for the others: at the top dose activity, negative = inhibition, usual class: inhibitors; K18 P301L tau heparin fibrillization, Alexa594 FP, 6 h; 280,000 compounds, 0.39% hits; Microtubule-associated protein tau (Homo sapiens), P10636; also: potency is read from the fitted curve at half-maximal effect; nearly all actives have a fitted effect of over 55% in size
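Read-out: fluorescence polarization of Alexa 594-labeled tau (0.24 uM), 555 nm excitation, 632 nm emission. Mixtures held 15 uM unlabeled K18 P301L, compound and 20 uM heparin, pH 7 acetate buffer, incubated 6 hr at 37 C.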
FBPA coupling cs = qHTS Assay for Inhibitors of Fructose-1,6-bisphosphate Aldolase from Giardia Lamblia: Coupling assay counterscreen. coupling enzyme system counterscreen, AmpLite Red fluorescence. activity change, negative = inhibition, % at 58.2 µM, hits read low. 290,000 compounds, 0.67% hits; in the data active = activity change below about -30%
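Coupling enzymes only (glyceraldehyde-3-phosphate) + compound, at 57.5 uM final, 10 min RT; add substrate/coupling/AmpLite Red mix, 20 min RT; fluorescence ex 525/em 598 nm. Actives flag coupling-system interference.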
Starred values were filed as active, the others as inactive; u = inconclusive; x = not tested or not shown; [ ] = remark or other dose. Rows were chosen to be rich in hits. Some 11% of all compounds tested hit in one or more screens of this group. Unless noted, calls follow the shape of the dose curve; as a rule, active = well fitted curve in the direction sought with a large enough effect; inconclusive = small, poorly fitted or top-dose-only effect, or another doubt; inactive = no such curve, though single readings can be large; an effect the other way counts as inactive or inconclusive. Unless noted, % is scaled to controls: 0 for no effect and ±100 for the full control effect.

SMILES | Tau fluor cs | G9a block | Sfp inh | Tau fibril ThT | Tau fibril FP | FBPA coupling cs
Oc1ccccc1C1=Nc2nc3ccccc3n2C(c2ccccc2)C1 (centres undefined) | -14.4% | 12.6µM* | -23.3% | u | -1.6% | -14.2
Cc1ccc(N2CC(C(=O)Nc3nnc(SCc4cccnc4)s3)CC2=O)cc1 (centres undefined) | x | 15.8µM* | -1.5% | x | x | 10.3
CC(=O)N1CCN(CCS(=O)(=O)c2ccc(Br)cc2)CC1 | x | 26.3%[59 µM] | x | x | x | x
O=C(O)c1nn(CCSc2ccccc2F)c(=O)c2ccccc12 | -3.4% | 1.7%[12.7 µM] | -11.7% | -9.6% | 3.2% | -0.4
O=S(=O)(Nc1nc2ccccc2nc1Cl)c1ccccc1C(F)(F)F | x | 70.8µM* | 3.1% | x | x | -0.3
O=C(O)c1ccc(/C=N/Nc2ncc(C(F)(F)F)cc2Cl)cc1 | -12.0% | 31.6µM* | 28.2µM* | -11.6% | -2.6% | -0.9
O=C(CSc1ccccc1F)NC(=O)NCc1ccco1 | -2.2% | -31.9% | 44.7µM* | -9.4% | 8.4% | 4.5
O=C(NCCC(=O)N1CCN(S(=O)(=O)c2ccc(Cl)cc2)CC1)Nc1ccccc1 | x | 50.1µM* | x | x | x | x
c1ccc(SCCc2ccncc2)cc1 | -3.6% | -20.4%[12.7 µM] | 1.9% | -12.3% | 10.9% | 1.0
CCN1CCN(Cc2ccc(NC(=O)c3cc(NC(=O)c4ccno4)cc(OC)c3)cc2C(F)(F)F)CC1 | -13.3% | -36.0%[59 µM] | 10.4% | 14.4% | -16.2% | 1.8
CCc1ccccc1NC(=O)Cn1nnc(C(=O)NCc2ccco2)c1N | -6.0% | 5.8%[59 µM] | x | 0.3% | -9.0% | x
Cc1cccc(N2CCN(CCCNc3ncnc4onc(-c5ccc(Cl)cc5)c34)CC2C)c1 (centres undefined) | u | u | x | -10.1% | 7.8% | x
O=C(CN1CCN(Cc2ccccc2Cl)C1=O)NCc1ccccn1 | 3.9% | -0.4% | 23.5% | -1.8% | 3.9% | -0.7
CCc1c(C)sc(NC(=O)c2cc(-c3ccc(O)cc3)on2)c1C#N | -11.0% | 44.7µM* | -3.0% | -8.6% | -6.1% | 0.6
CN1CCN(C(=O)c2ccc(Cl)c(S(=O)(=O)N3CCCCC3)c2)CC1 | -0.1% | u | -0.5% | -6.2% | -4.3% | -0.7
N#C/C(=C/c1ccc(O)c(O)c1)c1nc2ccccc2[nH]1 | x | 11.2µM* | -28.5% | x | x | -5.2
O=C(Nc1nc(-c2cc3ccccc3oc2=O)cs1)c1ccco1 | -11.7% | 35.5µM* | -20.0% | 0.5% | -14.4% | 1.1
COc1ccc(N=c2scc(-c3ccc(S(=O)(=O)N4CCOCC4)cc3)n2CCCO)cc1 | u | 25.1µM* | 5.7% | u | 6.3% | -2.0
CCC(=O)Nc1nnc2n1CCS2 | 7.9% | 25.1µM* | x | 9.5% | -3.2% | x
COC(=O)C1=C(C)N(C2CCCCC2)C(=O)/C1=C\c1cccs1 | -21.1% | 3.16µM* | 11.9% | u | -8.4% | 1.2
CCC1Oc2ccccc2N(CC(=O)NCc2cc(OC)ccc2OC)C1=O (centres undefined) | -22.3% | 6.9%[59 µM] | x | -9.7% | -5.0% | x
COc1cccc(CNC(=O)c2sc3nc4n(c(=O)c3c2C)CCC4)c1 | -6.6% | 12.9%[59 µM] | x | -5.1% | -0.6% | x
N#C/C(=C\Nc1ccccc1O)c1nc2ccccc2o1 | 17.8µM*[quencher] | -6.0%[59 µM] | u | u | u | -4.6
c1ccc(CCCCN2C(Nc3ccccc3)=NC[C@@H]2Cc2ccccc2)cc1 | x | 22.9%[2.33 µM] | x | x | x | x
COCCN(C(=O)COC(=O)CCc1ccccc1OC)c1c(N)n(Cc2ccccc2)c(=O)[nH]c1=O | x | 12.6µM* | x | x | x | x
COc1ccc(N2CCN(C(=O)C(OC(C)=O)c3ccccc3)CC2)cc1 (centres undefined) | -6.2% | 8.91µM* | 10.0% | -9.9% | 4.7% | 1.1
